# This is part of a sample that, as a whole, favours compounds with a hit. Of some 83,000 tested, about 20% had one in any assay.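 Cells were grown in 96-well plates and exposed to the test compound at a single concentration for 48 hours; results are reported as percent growth, with values below 10 considered active.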 Values without a mark were called inactive. Calls of active or inactive are those of the source.
# What was measured:
# Experiment in all cases: NCI-60 one-dose screen, 48 h (100 = growth as untreated, 0 = no growth, -100 = all killed)
# Conditions in all cases: 10 µM unless noted
# [1] = tested on: SR leukemia
# [2] = tested on: OVCAR-8 ovarian
# [3] = tested on: OVCAR-5 ovarian
# [4] = tested on: OVCAR-4 ovarian
# [5] = tested on: SK-OV-3 ovarian
# [6] = tested on: IGROV1 ovarian
# [7] = tested on: OVCAR-3 ovarian
# [8] = tested on: HS 578T breast
# [9] = tested on: NCI/ADR-RES ovarian
# [10] = tested on: T-47D breast
# [11] = tested on: BT-549 breast
# [12] = tested on: MDA-MB-435 melanoma
# [13] = tested on: SW-620 colon
# [14] = tested on: MCF7 breast
# [15] = tested on: HCT-116 colon
# [16] = tested on: HCC-2998 colon
# [17] = tested on: KM12 colon
# [18] = tested on: RPMI-8226 leukemia
SMILES,growth [1],growth [2],growth [3] [%],growth [4],growth [5] [%],growth [6],growth [7],growth [8],growth [9],growth [10],growth [11] [%],growth [12],growth [13],growth [14],growth [15],growth [16],growth [17],growth [18]
Cn1c(=O)c2c(nc(N3CCCC3)n2C)n(C)c1=O,100%,100%,99.1,99.1%,103,98.5%,110%,105%,103%,90.5%,97,107%,106%,99.1%,93.3%,108%,101%,–
N=C(N)c1ccc(S(N)(=O)=O)cc1,–,100%,88.2,102%,115,110%,113%,–,97.5%,101%,94.2,98.5%,–,99.4%,93.9%,93.9%,106%,128%
CCCCCC1CCCCN1C(=O)OCC (stereo unspecified),–,107%,94.7,105%,98.5,104%,–,110%,111%,92.4%,98.1,115%,–,99.3%,93.6%,94.4%,110%,103%
Cc1oc(-c2ccccc2Cl)cc1C(=O)Nc1ccc(S(N)(=O)=O)cc1,101%,98.1%,102,96.8%,98.5,113%,117%,101%,102%,83.2%,104,102%,108%,92.7%,102%,103%,101%,–
O=C1C(Cl)=C(Nc2ccc(S(=O)(=O)c3ccc(NC4=C(Cl)C(=O)c5ccccc5C4=O)cc3)cc2)C(=O)c2ccccc21,–,-61.8% (active),100,-84.9% (active),78.9,-18.5% (active),-98.4% (active),–,43.6%,-39.6% (active),31.4,10.5%,0.736% (active),-55.1% (active),-85.7% (active),47.1%,5.09% (active),5.2% (active)
C#CCC(C)(O)/C=C/C1=C(C)CCCC1(C)C (stereo unspecified),107%,101%,88.7,107%,92.3,102%,106%,108%,99.8%,83%,87.6,–,104%,97.6%,82.6%,106%,97.6%,–
Cc1ccc(NC2CC(=O)N(c3c(C)cc(C)cc3C)C2=O)c(C)c1 (stereo unspecified),95.3%,107%,104,98.6%,121,93.9%,115%,104%,106%,99.4%,113,103%,101%,–,105%,112%,–,–
CCCCC(=O)OC1CCCCC1C (stereo unspecified),95%,87%,90.9,104%,89.4,106%,107%,97.6%,96.7%,95.2%,85.2,101%,105%,103%,81%,111%,99.2%,–
Cc1ccc2[nH]cc(-c3nc(-c4cn(C)c5ncccc45)cs3)c2c1,–,85.8%,108,–,102,108%,106%,99%,66.7%,41.5%,82.9,79.3%,109%,55.1%,74.9%,88.8%,77.9%,62.7%
O=C(O)/C(=C/c1ccc(O)cc1)c1ccccc1,–,95.7%,84.4,98.7%,112,99%,103%,–,94.6%,94.6%,95.5,109%,105%,98%,92.7%,95.8%,–,95.5%
Fc1ccc2[nH]cc(-c3nc(-c4c[nH]c5ncccc45)cs3)c2c1,–,36.6%,–,–,58.9,32.5%,44.5%,31.4%,27.1%,47.3%,20.6,62.1%,–,30.3%,26.2%,84.4%,38.9%,31.5%
CCCCCCCN(CCCCCCC)C(=N)c1ccnc2ccccc12,-44.5% (active),-40.8% (active),34.7,5.2% (active),36.8,4.57% (active),-41.8% (active),-43.6% (active),-52.5% (active),-39.9% (active),56,-88.5% (active),-75.9% (active),-62.2% (active),-83.7% (active),-87% (active),-16.8% (active),–
COc1ccc(OCC(CO)N2CCN(c3ccccc3)CC2)cc1 (stereo unspecified),–,93.6%,103,92.4%,106,112%,102%,96.6%,99.9%,101%,97.5,108%,110%,83.4%,95.7%,99.7%,105%,131%
Cn1cccc1/C=C1/SC(=S)N(CCc2ccc(O)cc2)C1=O,24.1%,67.1%,95.9,89.4%,83.5,45.7%,39.4%,67.7%,16.3%,42%,41.4,-27.9% (active),31.6%,33.8%,21.4%,77.4%,40.5%,–
COc1ccc(CCN2C(=O)C(C)(C)SC2=S)cc1OC,103%,102%,104,96.6%,108,94.4%,107%,107%,100%,104%,105,–,103%,98.5%,97.6%,106%,101%,–
O=c1[nH]c(=S)[nH]c2nc[nH]c12,–,95.2%,90.5,107%,112,105%,115%,–,95.1%,105%,109,110%,99.2%,97.4%,93.9%,99.7%,106%,99.2%
Cc1cc(N=O)cc(C(C)(C)C)c1O,98.9%,103%,108,97.7%,75.8,98.6%,105%,90.8%,99.3%,85.4%,97.7,99.4%,94.8%,93.6%,88.1%,106%,102%,–
OCC(CO)(CCl)CCl,95.6%,101%,98.1,109%,88.5,109%,105%,105%,99%,94.2%,95.6,105%,101%,94.2%,78.6%,101%,99.9%,–
c1ccc2c(-c3nc(-c4c[nH]c5ncccc45)cs3)c[nH]c2c1,–,98.4%,119,–,88.6,59.3%,102%,110%,107%,93.8%,97,84.8%,103%,83%,95%,102%,90.6%,76.7%

# From PubChem BioAssay (NCI)
